In the supplement of paper PMC10849652:
Of roughly 7,900 targets only a part is listed; those with a hit were picked by preference. About 0.6% of all pairs of compound and target were hits.

Assays:
Experiment in all cases: log2 fold change, soluble protein after heating vs DMSO (PISA); higher = thermal stabilisation; K562 cells, 10 uM, 30 min; active = over 0.2 and 3.5 SD of the protein, either way, in both replicates (recomputed)
[1] = compound: C1=CC=C(C=C1)[C@H](COC2=CC3=C(C=C2)NC(=O)N3)NC(=O)C4=CC=CN(C4=O)CC5=CC(=C(C=C5)F)F
Method in brief: (§1)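 For each measurement, 10 μM compound was applied for 30 min to K562 cells at 2×10^6 cells/mL. Aliquots were heated for 3 min across 48°C-58°C, pooled, and extracted in PBS with 0.5% NP-40 at 4°C; the supernatant after 21,000xg for 90 min was soluble protein. This was quantified by TMTpro 16plex LC-MS/MS with channel sums equalised, and thermal stability was reported relative to control samples from duplicates, on a log2 fold-change scale.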

[2] = compound: CC1=C(SC2=C1C(=N[C@H](C3=NN=C(N32)C)CC(=O)N)C4=CC=C(C=C4)Cl)C
Method in brief: as §1

[3] = compound: CC1=C2C(=CC=C1)N=C(N(C2=O)C3=CC=CC=C3C)CN4C=NC5=C(N=CN=C54)N
Method in brief: as §1

[4] = compound: Cc1sc2c(c1C)C(c1ccc(Cl)cc1)=N[C@@H](CC(=O)OC(C)(C)C)c1nnc(C)n1-2
Method in brief: as §1

[5] = compound: c1ccc([C@@H]2C[C@H]2NC2CCNCC2)cc1
Method in brief: as §1

Measured: log2 fold change

ACADVL isoform 3 (UniProt P49748)
Chain of UniProt P49748 (P49748 whole entry, looked up): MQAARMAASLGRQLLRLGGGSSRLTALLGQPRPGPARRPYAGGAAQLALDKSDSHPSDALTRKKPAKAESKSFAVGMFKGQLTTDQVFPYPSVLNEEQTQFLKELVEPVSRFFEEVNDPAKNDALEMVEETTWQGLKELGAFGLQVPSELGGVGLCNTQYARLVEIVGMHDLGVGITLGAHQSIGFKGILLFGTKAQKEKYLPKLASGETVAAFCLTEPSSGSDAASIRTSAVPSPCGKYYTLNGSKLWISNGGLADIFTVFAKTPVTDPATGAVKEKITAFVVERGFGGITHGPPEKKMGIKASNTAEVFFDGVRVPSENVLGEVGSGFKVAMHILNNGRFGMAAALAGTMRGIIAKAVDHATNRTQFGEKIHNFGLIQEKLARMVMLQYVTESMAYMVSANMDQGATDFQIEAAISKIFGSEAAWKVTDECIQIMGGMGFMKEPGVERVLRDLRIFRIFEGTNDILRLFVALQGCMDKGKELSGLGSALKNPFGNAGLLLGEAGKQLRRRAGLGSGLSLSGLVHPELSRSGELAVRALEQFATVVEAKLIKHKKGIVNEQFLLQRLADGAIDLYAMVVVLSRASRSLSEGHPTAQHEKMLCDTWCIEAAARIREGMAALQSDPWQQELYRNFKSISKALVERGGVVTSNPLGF
inactive: [1] 0.019 | [2] 0.05 | [3] 0.009 | [4] -0.011 | [5] -0.018

ALDH9A1 (UniProt P49189)
Chain of UniProt P49189 (P49189 whole entry, looked up): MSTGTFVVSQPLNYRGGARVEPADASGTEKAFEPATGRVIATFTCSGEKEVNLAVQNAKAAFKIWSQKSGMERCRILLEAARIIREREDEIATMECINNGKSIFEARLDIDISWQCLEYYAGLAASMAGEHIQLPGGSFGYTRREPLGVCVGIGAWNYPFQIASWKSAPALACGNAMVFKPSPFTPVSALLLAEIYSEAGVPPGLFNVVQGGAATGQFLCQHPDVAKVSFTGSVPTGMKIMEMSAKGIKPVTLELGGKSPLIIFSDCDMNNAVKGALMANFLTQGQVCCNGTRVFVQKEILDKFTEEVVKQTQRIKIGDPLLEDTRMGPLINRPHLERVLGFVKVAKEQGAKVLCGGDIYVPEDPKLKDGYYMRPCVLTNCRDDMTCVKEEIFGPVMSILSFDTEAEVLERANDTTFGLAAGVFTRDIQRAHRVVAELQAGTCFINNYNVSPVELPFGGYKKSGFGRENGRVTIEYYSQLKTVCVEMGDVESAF
inactive: [1] 0.059 | [2] -0.193 | [3] 0.03 | [4] 0.098 | [5] 0.156

B4GALT1 (UniProt P15291)
inactive: [1] 0.034 | [2] 0.057 | [3] -0.065 | [4] -0.022 | [5] -0.042

ALG11 (UniProt Q2TAA5)
inactive: [1] 0.001 | [2] 0.085 | [3] 0.144 | [4] -0.051 | [5] -0.021

ARMC10 (UniProt Q8N2F6)
Chain of UniProt Q8N2F6 (Q8N2F6 whole entry, looked up): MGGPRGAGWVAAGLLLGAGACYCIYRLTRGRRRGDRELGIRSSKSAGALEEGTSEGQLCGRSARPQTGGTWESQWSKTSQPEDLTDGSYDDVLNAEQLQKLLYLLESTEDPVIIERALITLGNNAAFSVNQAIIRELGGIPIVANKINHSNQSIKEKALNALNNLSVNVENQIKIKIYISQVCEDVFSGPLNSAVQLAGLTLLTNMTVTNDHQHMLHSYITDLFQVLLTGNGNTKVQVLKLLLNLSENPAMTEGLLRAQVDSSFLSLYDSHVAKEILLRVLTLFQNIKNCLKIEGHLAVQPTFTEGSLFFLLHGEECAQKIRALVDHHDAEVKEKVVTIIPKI
inactive: [1] 0.035 | [2] -0.017 | [3] -0.006 | [4] 0.012 | [5] -0.009

ALG5 (UniProt Q9Y673)
inactive: [1] -0.037 | [2] 0.1 | [3] 0.082 | [4] -0.06 | [5] -0.056

BSCL2 isoform 4 (UniProt Q96G97)
Chain of UniProt Q96G97 (Q96G97 whole entry, looked up): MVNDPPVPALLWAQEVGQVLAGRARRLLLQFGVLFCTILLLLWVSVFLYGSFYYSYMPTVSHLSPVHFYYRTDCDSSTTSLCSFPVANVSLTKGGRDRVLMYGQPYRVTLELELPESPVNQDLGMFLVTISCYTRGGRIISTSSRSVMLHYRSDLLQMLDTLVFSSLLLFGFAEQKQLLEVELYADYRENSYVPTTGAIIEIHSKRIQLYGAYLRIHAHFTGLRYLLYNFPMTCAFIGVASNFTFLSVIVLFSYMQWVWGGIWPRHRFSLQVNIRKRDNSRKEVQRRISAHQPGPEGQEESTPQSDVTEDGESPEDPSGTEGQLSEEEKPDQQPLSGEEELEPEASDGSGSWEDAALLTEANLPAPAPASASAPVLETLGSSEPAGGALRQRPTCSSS
inactive: [1] -0.07 | [2] 0.106 | [3] -0.084 | [4] 0.027 | [5] -0.127

ADAM15 (UniProt Q13444)
Chain of UniProt Q13444 (Q13444 whole entry, looked up): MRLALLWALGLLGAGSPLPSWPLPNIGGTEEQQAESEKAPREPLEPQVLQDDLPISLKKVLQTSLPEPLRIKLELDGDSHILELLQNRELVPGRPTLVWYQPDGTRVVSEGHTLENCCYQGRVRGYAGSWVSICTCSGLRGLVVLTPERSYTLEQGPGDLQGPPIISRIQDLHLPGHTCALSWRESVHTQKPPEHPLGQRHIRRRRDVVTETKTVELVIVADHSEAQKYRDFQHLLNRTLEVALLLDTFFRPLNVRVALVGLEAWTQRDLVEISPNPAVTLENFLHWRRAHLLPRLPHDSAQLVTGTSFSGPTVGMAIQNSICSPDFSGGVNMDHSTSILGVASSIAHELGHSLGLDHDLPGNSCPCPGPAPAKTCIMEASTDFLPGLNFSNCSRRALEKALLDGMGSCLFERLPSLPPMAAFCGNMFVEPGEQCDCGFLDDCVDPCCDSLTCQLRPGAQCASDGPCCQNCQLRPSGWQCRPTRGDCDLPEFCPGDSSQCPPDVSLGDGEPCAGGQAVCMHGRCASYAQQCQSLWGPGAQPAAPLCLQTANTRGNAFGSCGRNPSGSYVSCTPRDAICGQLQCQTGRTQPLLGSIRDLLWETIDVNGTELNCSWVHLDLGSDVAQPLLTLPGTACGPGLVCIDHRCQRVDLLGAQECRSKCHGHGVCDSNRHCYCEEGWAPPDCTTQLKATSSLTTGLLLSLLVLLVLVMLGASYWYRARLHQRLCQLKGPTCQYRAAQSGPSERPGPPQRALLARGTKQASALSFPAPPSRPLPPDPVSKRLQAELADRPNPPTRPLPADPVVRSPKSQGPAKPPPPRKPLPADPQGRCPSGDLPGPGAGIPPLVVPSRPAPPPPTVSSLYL
inactive: [1] -0.041 | [2] 0.059 | [3] 0.096 | [4] 0.08 | [5] 0

BECN1 (UniProt Q14457)
Chain of UniProt Q14457 (Q14457 whole entry, looked up): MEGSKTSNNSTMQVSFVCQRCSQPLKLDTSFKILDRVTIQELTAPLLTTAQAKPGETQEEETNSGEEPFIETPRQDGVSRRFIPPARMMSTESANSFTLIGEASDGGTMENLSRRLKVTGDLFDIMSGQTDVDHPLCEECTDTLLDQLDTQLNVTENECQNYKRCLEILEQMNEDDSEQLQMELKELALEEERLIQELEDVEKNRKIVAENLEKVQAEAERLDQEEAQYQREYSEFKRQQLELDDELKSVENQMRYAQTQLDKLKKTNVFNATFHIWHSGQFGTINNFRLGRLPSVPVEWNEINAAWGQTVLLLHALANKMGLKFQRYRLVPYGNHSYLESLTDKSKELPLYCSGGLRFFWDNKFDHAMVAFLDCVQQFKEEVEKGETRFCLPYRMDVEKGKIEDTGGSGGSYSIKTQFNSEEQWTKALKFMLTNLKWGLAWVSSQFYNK
inactive: [1] -0.071 | [2] 0.061 | [3] -0.017 | [4] 0.021 | [5] 0.05

ATOX1 (UniProt O00244)
Chain of UniProt O00244 (O00244 whole entry, looked up): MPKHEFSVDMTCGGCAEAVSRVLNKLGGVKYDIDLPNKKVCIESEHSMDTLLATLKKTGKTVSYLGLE
inactive: [1] 0.033 | [2] 0.124 | [3] 0.101 | [4] -0.153 | [5] 0.008

BOP1 (UniProt Q14137)
Chain of UniProt Q14137 (Q14137 whole entry, looked up): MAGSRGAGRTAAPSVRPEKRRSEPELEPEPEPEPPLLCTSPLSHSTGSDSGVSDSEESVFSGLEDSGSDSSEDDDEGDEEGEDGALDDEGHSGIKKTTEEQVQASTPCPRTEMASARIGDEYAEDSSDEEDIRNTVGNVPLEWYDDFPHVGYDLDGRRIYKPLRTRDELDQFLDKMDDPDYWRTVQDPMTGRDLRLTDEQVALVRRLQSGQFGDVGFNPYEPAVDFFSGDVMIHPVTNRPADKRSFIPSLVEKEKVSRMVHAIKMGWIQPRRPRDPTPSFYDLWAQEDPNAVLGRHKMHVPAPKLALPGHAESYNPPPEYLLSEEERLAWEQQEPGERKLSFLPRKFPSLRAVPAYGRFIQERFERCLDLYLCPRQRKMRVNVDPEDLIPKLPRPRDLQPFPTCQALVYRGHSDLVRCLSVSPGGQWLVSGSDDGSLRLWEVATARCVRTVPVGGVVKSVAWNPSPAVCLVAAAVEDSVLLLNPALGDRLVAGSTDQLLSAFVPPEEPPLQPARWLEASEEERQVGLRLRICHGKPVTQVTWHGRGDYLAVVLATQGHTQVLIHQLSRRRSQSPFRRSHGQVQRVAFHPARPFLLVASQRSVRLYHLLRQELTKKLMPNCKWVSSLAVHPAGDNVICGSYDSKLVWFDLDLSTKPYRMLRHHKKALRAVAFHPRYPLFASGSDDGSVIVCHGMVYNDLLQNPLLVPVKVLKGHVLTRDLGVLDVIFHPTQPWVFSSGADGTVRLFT
inactive: [1] 0.096 | [2] -0.099 | [3] 0.01 | [4] -0.036 | [5] -0.01

AMFR (UniProt Q9UKV5)
inactive: [1] -0.043 | [2] -0.004 | [3] 0.023 | [4] 0.024 | [5] -0.046

AFDN isoform 5 (UniProt P55196)
inactive: [1] -0.04 | [2] 0.055 | [3] 0.069 | [4] -0.018 | [5] -0.023

ABCB6 (UniProt Q9NP58)
inactive: [1] 0.001 | [2] 0.003 | [3] 0.05 | [4] -0.049 | [5] 0.012

ARF4 (UniProt P18085)
Chain of UniProt P18085 (P18085 whole entry, looked up): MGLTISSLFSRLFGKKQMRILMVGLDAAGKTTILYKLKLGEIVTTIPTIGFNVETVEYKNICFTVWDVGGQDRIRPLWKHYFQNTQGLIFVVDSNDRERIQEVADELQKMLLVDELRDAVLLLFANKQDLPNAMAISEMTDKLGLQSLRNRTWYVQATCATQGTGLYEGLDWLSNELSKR
inactive: [1] 0 | [2] 0.045 | [3] 0.053 | [4] -0.082 | [5] -0.015

ADD2 (UniProt P35612)
Chain of UniProt P35612 (P35612 whole entry, looked up): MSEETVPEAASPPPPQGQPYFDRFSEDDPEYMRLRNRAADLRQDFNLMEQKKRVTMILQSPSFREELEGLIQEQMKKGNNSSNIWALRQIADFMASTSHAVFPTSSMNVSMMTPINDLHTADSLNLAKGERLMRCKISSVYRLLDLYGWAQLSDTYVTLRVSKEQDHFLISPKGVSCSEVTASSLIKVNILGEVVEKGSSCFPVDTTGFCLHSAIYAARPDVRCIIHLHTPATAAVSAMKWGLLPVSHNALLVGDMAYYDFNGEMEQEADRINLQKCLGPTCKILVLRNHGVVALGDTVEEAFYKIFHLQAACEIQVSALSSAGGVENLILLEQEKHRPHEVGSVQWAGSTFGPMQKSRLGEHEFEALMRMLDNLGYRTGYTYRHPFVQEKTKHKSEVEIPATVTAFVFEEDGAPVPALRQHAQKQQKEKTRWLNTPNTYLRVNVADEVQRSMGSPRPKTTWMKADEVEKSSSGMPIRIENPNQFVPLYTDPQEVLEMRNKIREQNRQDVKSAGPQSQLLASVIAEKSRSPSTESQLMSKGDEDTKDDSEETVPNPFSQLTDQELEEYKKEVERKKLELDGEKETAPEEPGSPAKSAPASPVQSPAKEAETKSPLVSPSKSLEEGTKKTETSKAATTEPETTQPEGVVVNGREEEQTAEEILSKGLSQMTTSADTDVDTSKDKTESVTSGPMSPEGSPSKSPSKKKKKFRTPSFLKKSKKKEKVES
inactive: [1] 0.005 | [2] 0.044 | [3] 0.014 | [4] -0.024 | [5] 0.016
